Experimental data taken from PubChem BioAssay AID624296 (National Center for Advancing Translational Sciences (NCATS), 2012).
About 9,900 (2.8%) of roughly 350,000 compounds were called active. Inconclusive results (about 15%) are left out. This is one part of a sample in which actives are shown more often than they occur. Values without a mark were called inactive. The call rests on the fitted dose curve; in most records, active means well fitted activation curve with a large enough effect; inconclusive means small, poorly fitted or top-dose-only effect; inactive means no such curve, though single readings can be large or run the other way.

Assay: A quantitative high throughput screen for small molecules that induce DNA re-replication in MCF 10a normal breast cells. Further: nearly all actives have a fitted effect of over 50% in size. On activity, positive = re-replication: % of control where 0% means no effect.
Details: MCF 10A DNA re-replication, Hoechst nuclear intensity, 48 h; series mostly up to 46.1 µM; activity, positive = re-replication: at the top concentration
Potency means the concentration at half of the fitted maximal effect.

SMILES | activity, positive = re-replication | Potency
CN(c1ccccc1)S(=O)(=O)c1ccc(C(=O)N2CCN(c3ccccc3Cl)CC2)cc1 | 11.7% | –
CCOC(=O)C1=C(CN2CCc3ccccc32)NC(=O)NC1c1ccc(Cl)cc1 (stereo not given) | – | 14.6 µM (active)
CCOC(=O)C(NC(=O)CC(C)C)(Nc1sc2c(c1C(N)=O)CCCC2)C(F)(F)F (stereo not given) | -2.86% | –
O=C1c2ccccc2C(=O)C1c1ccccc1F | 1.07% | –
Cn1nc(-c2ccccc2)c(CSc2cccc(Cl)c2)c1Cl | – | 5.17 µM (active)
CC1CC(=NNC(=O)C2COc3ccccc3O2)CC(C)(C)C1 (stereo not given) | -1.88% | –
OC(COc1ccc(Br)cc1)CN1CCCC1 (stereo not given) | 12.5% | –
COc1ccc(S(=O)(=O)Nc2ccc3oc(C)c(C(C)=O)c3c2)cc1 | – | 5.17 µM (active)
OCC(CO)(CO)NCc1ccc(-c2ccccc2)cc1 | 4.25% | –
CCCCNC(=O)CCn1c(=S)[nH]c2cc3c(cc2c1=O)OCO3 | 0.701% | –
CC(=O)NC(=O)c1ccccc1O | -0.337% | –
COc1cc(NC(=O)c2ccccc2NS(=O)(=O)c2ccc(Cl)s2)cc(OC)c1 | – | 14.6 µM (active)
CCCN(CC(=O)Nc1ccccc1C)C(=O)c1ccc2[nH]c3c(c2c1)CC(C)CC3 (stereo not given) | – | 1.3 µM (active)
N#Cc1c(-c2ccccc2)nc(SCc2ccc([N+](=O)[O-])cc2)[nH]c1=O | 8.55% | –
Nc1nonc1-n1nnc(C(=O)N/N=C/c2ccccc2O)c1CN1CCCC1 | 12.2% | –
C(=N/Nc1cc(N2CCOCC2)nc(N2CCOCC2)n1)/c1ccccc1 | – | 23.1 µM (active)
Cc1ccc(C(=O)NCCNC(=O)c2ccccc2)cc1 | -1.61% | –
CC(OC(=O)c1cc2ccccc2o1)C(=O)Nc1ccc(N2CCOCC2)cc1 (stereo not given) | 17% | –
CCOC(=O)c1ccccc1NS(=O)(=O)c1c(C)nc2sccn2c1=O | -0.74% | –
CC(C)OC(=O)CN1C(=O)c2ccccc2C1=O | 14.7% | –
COC(=O)c1c(NC(=O)CCCC(=O)O)sc2c1CCCCC2 | -2.78% | –
O=C(O)CCC(=O)N(Cc1ccccc1)Cc1ccccc1 | – | 0.731 µM (active)
COc1ccc(-c2csc(-c3cccs3)n2)cc1OC | 17.5% | –
CC(C)N(C(=O)CSc1nnc(NC2CC2)s1)c1ccccc1 | 3.83% | –
COc1cccc(/C=C/C(=O)OCC(=O)N2CCN(c3ccccc3)CC2)c1 | 5.15% | –

SMILES | activity, positive = re-replication | Potency
CS(=O)(=O)c1ccc2nc(NC(=O)c3ccc(N4CCCC4=O)cc3)sc2c1 | -12.8% | –
Cc1ccc(OCCOCCOc2ccc(Br)cc2/C=N\NC(=O)c2ccncc2)cc1 | – | 20.6 µM (active)
CC/C(=C\c1ccc(Cl)cc1)c1ccncc1 | 8.16% | –
CCOC(=O)c1cc2c(=O)n3ccccc3nc2n(CC(C)C)c1=NC(=O)c1c(-c2c(F)cccc2Cl)noc1C | – | 3.26 µM (active)
CN(/N=C/c1ccccc1)C(=S)c1ccccc1 | 0.402% | –
COc1ccc(/C=N/Nc2nc3ccccc3c(=O)[nH]2)cc1 | 0.203% | –
COc1ccc(S(=O)(=O)N2CCC(C(=O)NCc3ccco3)CC2)cc1C | -0.313% | –
COc1ccc(OC)c(/C=C/C(=O)OCC(=O)Nc2ccc3c(c2)OCCO3)c1 | – | 20.6 µM (active)
CCOC(=O)/C(=C\c1ccc([N+](=O)[O-])cc1)C(=O)c1cc(C(C)=O)c(Nc2ccccc2)s1 | – | 1.46 µM (active)
COc1ccc(S(=O)(=O)N2CCCCC2)cc1NC(=O)COc1ccccc1 | 6.28% | –
NC(N)=Nc1nc(-c2ccccc2)c2cc(Cl)ccc2n1 | 18% | –
O=C(CN1C(=O)c2ccccc2C1=O)NCc1ccc(C(=O)O)cc1 | -0.0938% | –
Nc1nonc1-n1nnc(C(=O)N/N=C/c2cc(Br)ccc2O)c1CSC1=NCCS1 | – | 10.3 µM (active)
O=C(CCN1CCCCC1)N=Nc1c(O)[nH]c2ccccc12 | – | 3.66 µM (active)
CC(=O)c1ccc(OCCN2CCOCC2)cc1 | 1.39% | –
Cc1cccn2c(=O)c3cc(C(=O)NCC4CCCO4)c(=N)n(Cc4ccc(F)cc4)c3nc12 (stereo not given) | – | 1.84 µM (active)
COc1ccc(NS(=O)(=O)c2cccc(C(=O)NCCc3ccc(S(N)(=O)=O)cc3)c2)cc1 | -1.88% | –
COc1ccc(NC(=O)[C@H](NC(=O)[C@@H]2Cc3ccccc3CN2)c2ccccc2)cc1 | 1.04% | –
Cc1ccc(CCC(=O)Nc2ncc(Cc3cc(Cl)ccc3Cl)s2)o1 | – | 1.16 µM (active)
O=C(NCc1ccccc1)C(=O)NCC1OCCN1S(=O)(=O)c1ccc(Br)cc1 (stereo not given) | -8.9% | –
O=C(NNc1ccccc1Cl)C(O)(c1cccc(C(F)(F)F)c1)c1cccc(C(F)(F)F)c1 | – | 16.4 µM (active)
COc1cccc(CC(=NO)c2cccc(OC)c2)c1 | 2.69% | –
Cc1occc1C(=O)Nc1cccc(S(=O)(=O)N2CCOCC2)c1 | 3.03% | –
O=S(=O)(Nc1ncnc2sccc12)c1cccc(F)c1 | 7.7% | –
N#CC(Cc1cc2ccccc2n1S(=O)(=O)c1ccccc1)OCc1ccccc1 (stereo not given) | -1.6% | –

SMILES | activity, positive = re-replication | Potency
CC[C@]1(C(=O)OC)[C@H]2C(=O)N(Cc3ccccc3)C(=O)[C@H]2[C@H]2CN=C(SCc3ccc(Cl)cc3)N21 | 4.81% | –
CN1CCOC1c1ccc(C2OCCN2C)cc1 (stereo not given) | -3.01% | –
O=C(O)C(CCc1ccccn1)c1ccccc1 (stereo not given) | -18.4% | –
Cc1ccccc1C(=O)NC(=S)Nc1ccc(N2CCN(C(=O)c3ccccc3)CC2)cc1 | -7.1% | –
Cc1ccc(-c2nnc(-c3ccc(NC(=O)c4cccs4)cc3)o2)cc1 | 23.4% | –
CN(C(=O)c1cccc(NC(=O)Cc2cccc(NC(=O)C3CCCN(C(=O)C4CC4)C3)c2)c1)C1CCC1 (stereo not given) | -0.899% | –
CSc1ccc(/C=N\NC(=O)COc2ccc(Cl)cc2Br)cc1 | – | 13 µM (active)
COc1ccc(C2=Nn3c(nnc3-c3ccccc3OC)SC2)cc1OC1CCCC1 | – | 0.651 µM (active)
Cc1nn(Cc2ccccc2)c(C)c1C(=O)N1CCN(CC(=O)Nc2ccccc2Cl)CC1 | 7.72% | –
CCOC(=O)c1c(NC(=O)c2ccc(S(=O)(=O)N(C)CC3CCCO3)cc2)sc2c1CC(C)(C)NC2(C)C (stereo not given) | -0.748% | –
Cn1c(=O)c2c(ncn2CCc2ccccc2)n(C)c1=O | 0.307% | –
O=C1c2ccccc2[C@@H]2C[C@@H](O)[C@H](Nc3ccccc3Cl)CCN12 | -1.09% | –
COc1ccc(N/C=C(\C2OC(=O)c3ccccc32)[N+](=O)[O-])cc1 (stereo not given) | -46.4% | –
CCn1ccnc1CN(C)C(=O)c1cc(COc2ccc(Cl)cc2OC)on1 | -7.68% | –
Cc1cc(NC(=O)COc2ccc(Cl)cc2Cl)n(CCC#N)n1 | -12.1% | –
COc1ccc(N(Cc2cc3cc(OC)ccc3[nH]c2=O)S(C)(=O)=O)cc1 | 2.63% | –
COc1ccc(S(=O)(=O)N2CCOCC2)cc1NC(=O)Cc1coc2cc(C)ccc12 | 2.37% | –
CCN(CC)c1ccc(NC(=O)CN2C(=O)NC3(CCc4ccccc43)C2=O)cc1 (stereo not given) | -1.6% | –
Cc1ccc(N(NC(=O)C(C)(C)O)C(=O)c2ccccc2)cc1C | -12.8% | –
Cc1ccc(CSc2ccc(S(=O)(=O)N3CCCCC3)cn2)cc1 | 14% | –
CN1CCN(S(=O)(=O)c2ccc(N3CCN(c4ccccc4O)CC3)c([N+](=O)[O-])c2)CC1 | 2.95% | –
COc1ccccc1NS(=O)(=O)c1ccc(C)c(C(=O)NNC(=O)c2csc(N3CCOCC3)n2)c1 | 10.5% | –
O=C(Nc1cccc(F)c1)c1cc(-c2ccco2)nc2ccccc12 | 6.3% | –
CC1CC(C)CN(C(=O)COC(=O)c2ccc3ncsc3c2)C1 (stereo not given) | 1.27% | –
Cc1ccc(-c2cc(=O)c3ccc(F)cc3[nH]2)cc1 | 17.8% | –

SMILES | activity, positive = re-replication | Potency
CC[C@]12c3[nH]c4ccc(Cl)cc4c3CCN1C(=O)[C@@H](CC(=O)NCCN1CCOCC1)C[C@@H]2C(=O)N1CCN(C(=O)C2CC2)CC1 | -1.37% | –
O=C(N/N=C/c1cccnc1)c1cc2ccccc2cc1O | -15.4% | –
CC(C)(C)c1ccc(C(=O)NCC(=O)OCN2C(=O)c3ccccc3C2=O)cc1 | -182% [at 0.0737 µM] | –
O=C(CCl)Nc1ccc(Sc2ccc(NC(=O)CCl)cc2)cc1 | – | 6.51 µM (active)
O=C(CSc1nccn1-c1cccc(F)c1)NC1CCCC1 | -2.43% | –
CN(C)/C=C/C(=O)c1ccccc1F | 4.67% | –
CC(=O)c1c(C)oc2ccc(NS(=O)(=O)c3ccc(C(=O)O)cc3)cc12 | 0.106% | –
O=C(NCCN1CCOCC1)c1cc(-c2cccs2)nc2ccccc12 | 6.61% | –
CCOCCn1[nH]c2ccccc2c1=O | 13.8% | –
CCCN1CCn2c3c(c4cc(Br)ccc42)CCCC31 (stereo not given) | – | 23.1 µM (active)
CSc1nc2ccccc2c(=O)n1Cc1ccc(F)cc1 | -0.253% | –
CCOC(=O)CCCCCC(=O)Nc1ccc2c(c1)CC(=O)N([C@@H](C)CO)C[C@H](C)[C@@H](CN(C)Cc1ccccc1)O2 | -21.7% | –
Cc1nnc(NC(=O)Nc2ccc(Cl)c(Cl)c2)s1 | 0.674% | –
CC(C)(C)OC(=O)C[C@@H]1C/C=C\C[C@@H](CC(=O)N[C@H](CO)Cc2ccccc2)C(=O)NCCOC1=O | -7.09% | –
CCc1c(Nc2ccccc2C)nc(N)[nH]c1=O | -6.06% | –
CC(C)(C)OC(=O)C1=C(CO)CS[C@@H]2[C@H](NC(=O)Cc3ccccc3)C(=O)N12 | -1.22% | –
Cc1ccc(N/C=C/C(=O)c2ccccc2)cc1C | 23.9% | –
CN(C)c1ccc(/C=N/Nc2cc(N3CCOCC3)nc(N3CCOCC3)n2)cc1 | -0.353% | –
COc1ccc(NC(=O)CNC(=O)Cc2ccccc2)cc1OC | 2.51% | –
Cc1cccc2cc3c(N)c(C(=O)N4CCCc5ccccc54)sc3nc12 | – | 1.3 µM (active)
CCN(C(=O)COC(=O)Cc1c(F)cccc1Cl)c1c(N)n(Cc2ccccc2)c(=O)[nH]c1=O | -0.793% | –
COc1ccccc1NC(=O)CSc1nc2sc3c(c2c(=O)n1-c1ccccc1)CCN(C)C3 | 0.14% | –
O=C(OCc1ccc(-c2ccccc2)cc1)c1cccc(O)c1 | – | 20.6 µM (active)
CN(Cc1cccs1)C(=O)CN1C(=O)c2ccccc2S1(=O)=O | 2.91% | –
COC(=O)c1cn(C(=O)c2ccc(Cl)cc2)c2ccccc12 | -2.16% | –
